Test results reported in PubChem BioAssay (NCATS).
Several values for one entry are separate records, joined by “and”; a condition that tells them apart may be missing. Equal entries are not always repeated. Records with an inconclusive call do not appear. Activity calls are given as the source filed them. Unless noted, the call rests on the fitted dose curve.

biological target: Bile acid receptor (Homo sapiens) (UniProt Q96RI1); assay: qHTS assay for small molecule agonists of farnesoid X receptor signaling (AID 588527); settings: HEK293T FXR-UAS-bla, beta-lactamase ratio, 16 h; active compounds read high;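 further: 0% = vehicle basal and 100% = reference agonist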
How it was run: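 Quantitative HTS used FXR-UAS-bla HEK293T cells with 16 h compound incubation at 37 C. EC50 values came from concentration-response curves normalized to chenodeoxycholic acid.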

Bile acid receptor (Homo sapiens), sequence (Q96RI1 whole entry, looked up): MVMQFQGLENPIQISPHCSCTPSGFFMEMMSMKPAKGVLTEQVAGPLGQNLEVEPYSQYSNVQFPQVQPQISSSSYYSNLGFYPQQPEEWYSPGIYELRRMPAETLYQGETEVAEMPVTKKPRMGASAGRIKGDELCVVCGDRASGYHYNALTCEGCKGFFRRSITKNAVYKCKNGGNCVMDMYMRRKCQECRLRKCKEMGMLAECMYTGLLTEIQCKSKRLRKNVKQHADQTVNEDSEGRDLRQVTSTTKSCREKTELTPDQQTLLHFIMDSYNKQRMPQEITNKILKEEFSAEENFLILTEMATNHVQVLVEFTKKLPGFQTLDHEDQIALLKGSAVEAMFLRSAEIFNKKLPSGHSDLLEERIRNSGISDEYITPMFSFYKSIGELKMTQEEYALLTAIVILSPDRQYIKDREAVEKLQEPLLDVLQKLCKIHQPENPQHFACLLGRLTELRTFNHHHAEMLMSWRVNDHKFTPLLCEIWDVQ

SMILES	activation
Oc1c(Cl)c(Cl)cc(Cl)c1Cl	3.3% (inactive)
CC(C)Br	-0.0522% (inactive)
O=[N+]([O-])c1ccccc1CCl	-1.64% (inactive)
N#CC(Br)Br	-0.424% (inactive)
O=C(O)C(Cl)Br (stereo not drawn)	-0.167% (inactive)
Cc1cc(N=Nc2ccccc2C)ccc1N	-3.42% (inactive) and -2.58% (inactive)
CC(C)(COCC1CO1)COCC1CO1 (stereo not drawn)	1.49% (inactive)
Cc1ccc2c(c1N)C(=O)c1ccccc1C2=O	-0.569% (inactive) and 1.06% (inactive)
O=[N+]([O-])/C=C/c1ccccc1	2.07% (inactive)

biological target: Glucocorticoid receptor (Homo sapiens) (UniProt P04150); assay: qHTS assay for small molecule agonists of glucocorticoid receptor signaling (AID 588532; active means well fitted curve in the direction sought with a large enough effect in the signal ratio, with a control signal flat; the % refers to the signal ratio;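 further: 100% = dexamethasone at 0.1 µM and 0% = DMSO only wells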); settings: HeLa MMTV-bla, beta-lactamase ratio, agonist, 18 h; active compounds read high; percent of dexamethasone control, DMSO zero
How it was run: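 Agonist-mode qHTS: GRE-driven beta-lactamase in HeLa cells exposed 18 h to titrated compounds (up to 92 uM), then CCF4 ratio read after 2 h at RT; Hill-fitted EC50, efficacy relative to 0.1 uM dexamethasone.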

Glucocorticoid receptor (Homo sapiens), sequence (P04150 whole entry, looked up): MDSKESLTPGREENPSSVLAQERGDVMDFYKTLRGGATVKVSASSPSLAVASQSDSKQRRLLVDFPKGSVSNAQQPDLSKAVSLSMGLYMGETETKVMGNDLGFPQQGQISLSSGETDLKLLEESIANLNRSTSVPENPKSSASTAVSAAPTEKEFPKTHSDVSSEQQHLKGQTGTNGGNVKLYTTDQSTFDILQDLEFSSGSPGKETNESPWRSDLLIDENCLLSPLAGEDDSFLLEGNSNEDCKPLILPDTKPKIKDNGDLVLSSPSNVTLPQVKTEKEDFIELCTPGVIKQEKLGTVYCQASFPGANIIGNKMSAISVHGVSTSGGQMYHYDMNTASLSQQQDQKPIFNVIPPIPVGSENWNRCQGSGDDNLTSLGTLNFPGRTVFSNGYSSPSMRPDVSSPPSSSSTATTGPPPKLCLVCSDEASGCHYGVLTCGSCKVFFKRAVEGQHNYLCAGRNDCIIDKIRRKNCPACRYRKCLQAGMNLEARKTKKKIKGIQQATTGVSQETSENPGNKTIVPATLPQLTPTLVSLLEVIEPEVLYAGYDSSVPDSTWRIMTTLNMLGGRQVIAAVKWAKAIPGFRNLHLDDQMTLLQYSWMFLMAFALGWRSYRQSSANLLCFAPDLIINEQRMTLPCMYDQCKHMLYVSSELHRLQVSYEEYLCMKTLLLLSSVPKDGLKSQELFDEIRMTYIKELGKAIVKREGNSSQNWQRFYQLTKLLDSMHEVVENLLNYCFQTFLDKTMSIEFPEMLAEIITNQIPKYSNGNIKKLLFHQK

SMILES	activation
Cc1ccc(OP(=O)(Oc2ccc(C)cc2)Oc2ccc(C)cc2)cc1	-0.0057% (inactive) and -10.3% (inactive)
Nc1ccc(Cc2ccc(N)c(Cl)c2)cc1Cl	-1.55% (inactive)
CN(C)c1ccc(N(C)C)cc1	1.15% (inactive)
O=[N+]([O-])c1c(Cl)c(Cl)c(Cl)c(Cl)c1Cl	-3.84% (inactive) and -0.795% (inactive)
CN1CSC(=S)N(C)C1	6.16% (inactive)
C=CC(=O)OCCO	19.7% (inactive)
CC(C)[N+](=O)[O-]	-6.88% (inactive)
Cc1cc(-c2cc(C)c(N)c(C)c2)cc(C)c1N	-0.885% (inactive)
Nc1cc(Cl)ccc1O	3.82% (inactive)
CCN(N=O)C(N)=O	-3.98% (inactive)
N#CC(Cl)(Cl)Cl	5.98% (inactive)
CCCCC(CC)COC(=O)c1ccc(C(=O)OCC(CC)CCCC)c(C(=O)OCC(CC)CCCC)c1 (stereo not drawn)	-5.8% (inactive)
O=C(O)C(Br)CBr (stereo not drawn)	-2.23% (inactive)
O=[N+]([O-])c1ccccc1CCl	1.82% (inactive)
Cc1cc(C)cc(OP(=O)(Oc2cc(C)cc(C)c2)Oc2cc(C)cc(C)c2)c1	-3.84% (inactive)
N#CC(Br)Br	-5.99% (inactive)
O=C(O)C(Cl)Br (stereo not drawn)	5.56% (inactive)
Cc1cc(N=Nc2ccccc2C)ccc1N	-7.11% (inactive)
OCCCCO	-5.33% (inactive)
Cc1ccc2c(c1N)C(=O)c1ccccc1C2=O	-11.3% (inactive) and -4.68% (inactive)
CC(C)(C)OOC(=O)c1ccccc1	1.21% (inactive) and -1.74% (inactive)
C(CCOCC1CO1)COCC1CO1 (stereo not drawn)	-0.372% (inactive)
O=[N+]([O-])/C=C/c1ccccc1	-1.34% (inactive)

biological target: Glucocorticoid receptor (Homo sapiens) (UniProt P04150); assay: qHTS assay for small molecule antagonists of glucocorticoid receptor signaling (AID 588533; active means well fitted inhibition curve with a large enough effect in the signal ratio, with a control signal flat, not every such curve was filed as active; the % refers to the signal ratio;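 further: cells stimulated with 2 nM dexamethasone as agonist; on the % scale 0 is the no-effect control and ±100 the full control effect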); settings: HeLa MMTV-bla, GRE beta-lactamase ratio, antagonist mode, 18 h; series mostly up to 76.8 µM; activity change, negative = inhibition: at the top concentration
How it was run: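 Antagonist-mode qHTS: compound titrations added to GRE-bla HeLa cells, then dexamethasone 2 nM final; 18 h, 37 C. CCF4 FRET fluorescence normalized to dexamethasone and DMSO; IC50 from Hill fit.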

SMILES	outcome	activity change, negative = inhibition
Cc1ccc(OP(=O)(Oc2ccc(C)cc2)Oc2ccc(C)cc2)cc1	inactive	–
CN(C)c1ccc(N(C)C)cc1	–	1.37% (inactive)
O=[N+]([O-])c1c(Cl)c(Cl)c(Cl)c(Cl)c1Cl	inactive	–
CN1CSC(=S)N(C)C1	inactive	–
CC(C)Br	–	-3.64% (inactive)
CCCC[N+](=O)[O-]	–	-4.85% (inactive)
Nc1cc(Cl)ccc1O	–	5.15% (inactive)
N#CC(Cl)(Cl)Cl	–	33.4% (inactive)
CCCCC(CC)COC(=O)c1ccc(C(=O)OCC(CC)CCCC)c(C(=O)OCC(CC)CCCC)c1 (stereo not drawn)	–	-21.3% (inactive)
O=[N+]([O-])c1ccccc1CCl	–	-14.8% (inactive)
Cc1cc(C)cc(OP(=O)(Oc2cc(C)cc(C)c2)Oc2cc(C)cc(C)c2)c1	–	-7.53% (inactive)
OCCCCO	–	-23.5% (inactive)
CC(C)(COCC1CO1)COCC1CO1 (stereo not drawn)	–	6.21% (inactive)
Cc1ccc2c(c1N)C(=O)c1ccccc1C2=O	–	-24.1% (inactive)
CC(C)(C)OOC(=O)c1ccccc1	–	1.25% (inactive)
C(CCOCC1CO1)COCC1CO1 (stereo not drawn)	–	1.91% (inactive)
O=[N+]([O-])/C=C/c1ccccc1	–	-11% (inactive)

biological target: Peroxisome proliferator-activated receptor delta (Homo sapiens) (UniProt Q03181); assay: qHTS assay for small molecule agonists of peroxisome proliferator-activated receptor delta signaling (AID 588534); settings: HEK293T PPARdelta-UAS-bla, beta-lactamase ratio, 18 h; series mostly up to 76.7 µM; activation: at the top concentration;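 further: 0% = DMSO basal wells and 100% = positive control agonist at 10 µM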
How it was run: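 EC50 and efficacy values derive from Hill fits of a concentration series in a beta-lactamase reporter cell assay. Exposure is 18 hrs at 37 C, with CCF4 fluorescence as the readout.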

Peroxisome proliferator-activated receptor delta (Homo sapiens), sequence (Q03181 whole entry, looked up): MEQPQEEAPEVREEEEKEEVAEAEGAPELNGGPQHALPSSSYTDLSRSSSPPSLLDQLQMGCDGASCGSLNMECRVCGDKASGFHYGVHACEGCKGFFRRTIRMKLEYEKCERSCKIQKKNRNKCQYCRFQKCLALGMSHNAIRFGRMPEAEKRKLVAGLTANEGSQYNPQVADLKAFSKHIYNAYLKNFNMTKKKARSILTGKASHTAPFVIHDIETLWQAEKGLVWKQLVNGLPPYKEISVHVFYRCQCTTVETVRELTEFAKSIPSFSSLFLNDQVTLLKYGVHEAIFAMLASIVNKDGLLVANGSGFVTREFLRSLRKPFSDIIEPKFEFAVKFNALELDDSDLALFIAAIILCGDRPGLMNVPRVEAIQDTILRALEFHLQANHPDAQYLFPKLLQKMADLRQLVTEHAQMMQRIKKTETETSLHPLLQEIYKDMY

SMILES	outcome	activation
Cc1ccc(OP(=O)(Oc2ccc(C)cc2)Oc2ccc(C)cc2)cc1	inactive	–
Oc1c(Cl)c(Cl)cc(Cl)c1Cl	–	2.72% (inactive)
O=[N+]([O-])c1c(Cl)c(Cl)c(Cl)c(Cl)c1Cl	inactive	–
CN1CSC(=S)N(C)C1	inactive	–
ClCC(Cl)Cl	–	-3.87% (inactive)
Cc1cc(-c2cc(C)c(N)c(C)c2)cc(C)c1N	–	16.1% (inactive)
Nc1cc(Cl)ccc1O	–	-3.7% (inactive)
CCN(N=O)C(N)=O	–	11% (inactive)
N#CC(Cl)(Cl)Cl	–	6.59% (inactive)
CCCCC(CC)COC(=O)c1ccc(C(=O)OCC(CC)CCCC)c(C(=O)OCC(CC)CCCC)c1 (stereo not drawn)	–	6.79% (inactive)
O=C(O)C(Br)CBr (stereo not drawn)	–	-0.759% (inactive)
Nc1c(Br)cc([N+](=O)[O-])cc1[N+](=O)[O-]	–	-2.34% (inactive)
O=[N+]([O-])c1ccccc1CCl	–	5.96% (inactive)
N#CC(Br)Br	–	8.47% (inactive)
O=C(O)C(Cl)Br (stereo not drawn)	–	1.69% (inactive)
COP(=S)(OC)SCn1nnc2ccccc2c1=O	–	-12.4% (inactive)
Nc1ccc([N+](=O)[O-])cc1N	inactive	–
O=C(O)c1cccc(Cl)c1	–	4.68% (inactive)
Cc1cc(N=Nc2ccccc2C)ccc1N	inactive	–
OCCCCO	–	-2.1% (inactive)
O=[N+]([O-])c1cc(Cl)c(Cl)c(Cl)c1	–	1.71% (inactive)
CC(C)(COCC1CO1)COCC1CO1 (stereo not drawn)	–	-7.97% (inactive)
Cc1ccc2c(c1N)C(=O)c1ccccc1C2=O	inactive	–
CC(C)(C)OOC(=O)c1ccccc1	inactive	–
c1ccc(N=NNc2ccccc2)cc1	inactive	–
COC(C)(C)C	–	-1.15% (inactive)
C(CCOCC1CO1)COCC1CO1 (stereo not drawn)	–	9.58% (inactive)
CN(C)c1ccc(N)cc1	–	-14% (inactive)
O=[N+]([O-])/C=C/c1ccccc1	–	9.3% (inactive)
